Assay outcomes as filed in PubChem BioAssay.
Sampled rows, rich in hits. Any-hit rate of the full collection: about 12%.
Gal4-VP16 FLuc: counter-screen for ROR gamma inhibitors: Gal4-VP16 reporter; Drosophila S2 Gal4-VP16 UAS-luciferase, luminescence, 20 h; Potency, µM (titrated, usually from 53.6 µM), without a hit: top-dose activity, negative = inhibition, usual class: inhibitors; 3.5% of 310,000 active; AID 2546;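 further: Gal4-VP16 expression switched on by copper sulfate through the metallothionein promoter; nearly all actives have a fitted effect of over 50% in size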
Sfp PPTase inh: Sfp phosphopantetheinyl transferase inhibition; Q9F4F7; Biochemical Sfp PPTase activity, qHTS; Potency, µM, for the others: largest response in the series, negative = inhibition, hits mostly inhibitors; 3.5% of 310,000 active; AID 1490;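 further: the enzyme is Sfp with the accession as filed and its product quenches rhodamine fluorescence; 0% = enzyme reaction without inhibitor and -100% = no enzyme wells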
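Sfp 15 nM + cpd, 15 min RT; start w/ rhodamine-CoA 5 uM, BHQ-2-YbbR 12.5 uM (final); 50 mM Hepes pH 7.6, 10 mM MgCl2, 0.01% NP-40, 0.01% BSA; read 525/598 nm at 0 and 30 min.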
RORgamma inh: blocks mouse ROR gamma transcriptional activity; P51450; Drosophila S2 Gal4-RORgamma UAS-luciferase reporter, 20 h; Potency, µM (highest dose often 53.6 µM), for the others: top-dose activity change, negative = inhibition, usual class: inhibitors; 5.4% of 310,000 active; AID 2551; further: nearly all actives have a fitted effect of over 60% in size
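A Gal4/UAS one-hybrid system in insect cells: metallothionein-promoter Gal4–ROR gamma fusion plus Photinus luciferase reporter. Copper sulfate 700 uM final, 20 hr ambient incubation, luminescent detection after 10 min with reagent.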
PLK1 PBD inh: blocks phosphopeptide binding to human PLK1 polo-box domain. P53350. Plk1 PBD binding of FITC phosphopeptide, fluorescence polarization. Potency, µM, for inactives: max response, negative = inhibition, most hits filed as inhibitors. 2.8% of 360,000 active; further: series mostly up to about 57 µM; nearly all actives have a fitted effect of over 65% in size
ALDH1A1 block: ALDH1A1 (human) enzyme inhibition; Potency, µM (top dose mostly 75.3 µM), for inactives: top-dose activity, negative = inhibition, most hits filed as inhibitors; 7.3% of 220,000 active; Purified ALDH1A1, NADH fluorescence, propionaldehyde substrate; AID 1030; active means well fitted inhibition curve with a large enough effect, not every such curve was filed as active; inconclusive means small, poorly fitted or top-dose-only effect, or another doubt; inactive means no such curve, though single readings can be large or run the other way;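 further: plate controls were no enzyme wells and a reference inhibitor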
Target sequence (P00352 whole entry, looked up): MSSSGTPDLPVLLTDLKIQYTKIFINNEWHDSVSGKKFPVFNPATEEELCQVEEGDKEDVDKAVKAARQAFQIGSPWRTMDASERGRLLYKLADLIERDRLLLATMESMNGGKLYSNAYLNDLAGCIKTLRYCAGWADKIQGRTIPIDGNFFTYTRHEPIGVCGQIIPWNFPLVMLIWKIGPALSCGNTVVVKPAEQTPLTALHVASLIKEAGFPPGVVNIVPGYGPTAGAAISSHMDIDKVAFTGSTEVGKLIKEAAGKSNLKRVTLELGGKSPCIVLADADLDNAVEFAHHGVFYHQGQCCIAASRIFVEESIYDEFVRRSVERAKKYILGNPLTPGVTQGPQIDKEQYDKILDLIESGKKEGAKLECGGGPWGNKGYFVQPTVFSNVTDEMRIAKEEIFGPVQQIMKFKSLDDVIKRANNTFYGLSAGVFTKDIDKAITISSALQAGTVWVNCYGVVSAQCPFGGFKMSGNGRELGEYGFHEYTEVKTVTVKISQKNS
The depositor's hits bear a star; ? = inconclusive; · = not tested or not shown; ! = not confirmed by another sample; [ ] = remark or other dose. Unless noted, the call rests on the fitted dose curve; in most records, active means well fitted curve in the direction sought with a large enough effect; inconclusive means small, poorly fitted or top-dose-only effect, or another doubt; inactive means no such curve, though single readings can be large; an effect the other way counts as inactive or inconclusive. Unless noted, on the % scale 0 is the no-effect control and ±100 the full control effect; potency means the concentration at half of the fitted maximal effect.

SMILES	Gal4-VP16 FLuc	Sfp PPTase inh	RORgamma inh	PLK1 PBD inh	ALDH1A1 block
COc1ccc(/C=C2/C(=O)NC(=O)N(Cc3ccco3)C2=O)cc1	0%	?	8%	·	3%
O=C(c1ccc(Cl)cc1)C1CCCN(Cc2ccon2)C1 (stereo not drawn)	8%	21%	0%	-10%	13%
CCCCC(CC)COC(=O)c1ccc(C(=O)OCC(CC)CCCC)c(C(=O)OCC(CC)CCCC)c1 (stereo not drawn)	-16%	·	1%	·	?
Cc1ccc(/C=C/C(=O)C2C(=O)c3ccccc3C2=O)cc1	?	-2%	6.3µM*	?	-9%
C=C(CC1CC(O)[C@]2(C)OC3CC4OC5C[C@]6(C)O[C@]7(C)CCC8OC9C[C@]%10(C)OC%11C(C)=CC(=O)OC%11CC%10OC9C[C@@H](C)C8OC7CC6O[C@]5(C)C/C=C\C4OC3CC2O1)C(=O)O (stereo partly drawn)	15%	-2%	-17%	-3%	4µM*
NNS(=O)(=O)c1ccc(Sc2ccccn2)c([N+](=O)[O-])c1	-6%	-28%	-2%	-26%	?
COc1ccc2c(c1)c(C(=O)O)c(C)n2CC(C)C	-7%	19%	19%	-2%	-4%
CN(C)c1ccc(/C=C2\C(=O)NC(=O)N(Cc3ccc(F)cc3)C2=O)cc1	-8%	-18%	0%	1.2µM*	·
Cc1cc(/C=C2\C(=O)NC(=O)N(Cc3ccco3)C2=O)c(C)n1-c1ccc(O)cc1	-12%	?	7%	-29%	?
O=C(O)[C@@H](O)[C@@H](O)C1[O][Sb][O][C@@H]1CO (stereo partly drawn)	·	·	·	·	-19%[13.5 µM]
CC/C=C\C/C=C\C/C=C\C/C=C\C/C=C\CCCC(=O)NC(C)C(=O)O (stereo not drawn)	3%	-11%	3%	·	-16%
COc1ccc(C2=NCC(=O)N(CC(=O)NCc3ccco3)c3sc4c(c32)CCCC4)cc1OC	-11%	50µM*	28%	-7%	-13%
C[C@@H]1C[C@@H]2[C@H]([C@H]3C=C(COC(=O)c4ccccc4)[C@@H](O)[C@]4(O)[C@@H](O)C(OC(=O)c5ccccc5)=C[C@@]14C3=O)C2(C)C	-19%	10%	3%	·	·
Cc1ccc(/C=C2\C(=O)NC(=O)N(Cc3ccccc3Cl)C2=O)o1	1%	71µM*	3%	0.84µM*	?
COc1ccc(C(=O)C2CCCN(CCO)C2)c(C)c1 (stereo not drawn)	1%	-2%	-13%	-10%	·
O=C1C(=O)c2ccccc2-c2ccccc21	3.2µM*	-16%	2µM*	-20%	2%
Cc1ccc2c(c1)[C@@H]1CN(C)CC[C@H]1N2	-1%	23%	-1%	·	·
CC(=O)C1CCC2C3CCC4CC(C)(O)CCC4(C)C3CCC12C (stereo not drawn)	-5%	25%	-33%	·	·
C=CCN1C(=O)NC(=O)/C(=C/C=C/c2ccccc2)C1=O	-1%[10 µM]	28µM*	?	?	14µM*
O=c1[nH]c(O)c(/C=C2/C=CC(c3cc(Cl)ccc3Cl)=N2)c(=O)[nH]1	3%	-20%	13%	0.95µM*	·
Cc1cc(OC(=O)c2ccco2)c2c3c(c(=O)oc2c1)CCCC3	?	-10%	0%	-1%	14µM*
COc1ccc(C(=O)C2CCCN(C3CSCCSC3)C2)c(OC)c1 (stereo not drawn)	-4%	8%	?	0%	14µM*
c1nc[n]([Sn]([CH]2CCCCC2)([CH]2CCCCC2)[CH]2CCCCC2)n1	22µM*	?	?	·	·
N#Cc1cccc(NC(=O)N2CC3(CCN(C(=O)Oc4ccccc4)CC3)C2)c1	10%	14%	20%	·	?
O=c1c2cc(Cl)cc(Cl)c2nc(CN2CCOCC2)n1-c1ccccc1F	-2%	-15%	14%	0%	14µM*
SMILES	Gal4-VP16 FLuc	Sfp PPTase inh	RORgamma inh	PLK1 PBD inh	ALDH1A1 block
Clc1ccc(-c2nc3ccc(Cl)cn3c2CN2CCCCC2)cc1	-23%	-4%	5µM*	-1%	·
COCCCNC(=O)c1c(N)n(Cc2ccco2)c2nc3ccccc3nc12	-16%	13µM*	?	-12%	·
COc1ccc(N2C(=O)/C(=C/c3cc(C)n(-c4ccc(C)cn4)c3C)C(=O)NC2=S)c(OC)c1	-9%	35µM*	-6%	30µM*	?
Cc1cccc(-n2c(O)c(C=Nc3ccc(S(N)(=O)=O)cc3)c(=O)[nH]c2=O)c1	-5%	-5%	-16%	-10%	-4%
Cc1c(C=C2C(=O)NC(=O)NC2=O)c(=O)n(-c2ccccc2)n1C	7%	3%	-7%	?	3%
Cl/C=C\Cl	-1%	·	-1%	·	20%
C#CCOC(C(=O)OCCN(C)C)(c1ccccc1)c1ccccc1	2%	15%	13%	·	·
O=C(Nc1ccc(Cl)c(C(F)(F)F)c1)NC1CC2CCCC(C1)N2Cc1ccccc1 (stereo not drawn)	?	-2%	?	3%	2%
Nc1c(C(=O)NC2CCCC2)c2nc3ccccc3nc2n1CC1CCCO1 (stereo not drawn)	-4%	-13%	2%	-14%	9%
N#CC(C#N)=Cc1ccc([N+](=O)[O-])c(O)c1	?	35µM*	?	·	16µM*
N#Cc1c(Oc2cccc(OS(=O)(=O)CCCC(F)(F)F)c2)cccc1C(F)(F)F	?	20%	?	·	·
O=[As](O)(O)c1ccc(Cc2ccc([As](=O)(O)O)cc2)cc1	·	·	·	·	2.2µM*
COc1cccc(-c2nn(Cc3ccccc3)cc2C(=O)O)c1	4%	4%	-10%	4%	·
Cc1cc(OC(=O)c2cccs2)c2c3c(c(=O)oc2c1)CCCC3	?	13%	?	-7%	13µM*
CC(=O)C1CCC2C3CCC4CC(O)CCC4(C)C3CC(O)C12C (stereo not drawn)	17%	-9%	-28%	·	1%
CC(=O)C(O)C(c1ccccc1)c1c(O)c2ccccc2oc1=O (stereo not drawn)	-2%	9%	2%	·	·
Cc1ccc2c(Cl)cc(Cl)c(O)c2n1	0.89µM*!	10%	0.56µM*!	-19%	7%
CCNCCC1(CC)C(=O)NC(=O)NC1=O	·	·	·	·	4%[13.5 µM]
N[C@@H](Cc1cc(Br)c(O)c(Br)c1)C(=O)O	-3%	50µM*	18%	·	?
CN(C)CCCCCCN(C)C	-2%	12%	-2%	·	?
CC(C)CNC(=O)c1c(N)n(Cc2ccc3c(c2)OCO3)c2nc3ccccc3nc12	7.1µM*	-20%	?	-28%	?
CC(=O)Oc1ccc(Cl)c2cccnc12	0.71µM*	22%	0.56µM*	·	6%
CC[C@H](C)/C=C(C)/C=C/C1=CC2=C(Cl)C(=O)[C@@](C)(OC(C)=O)C(=O)C2=CO1	·	·	·	1.1µM*	·
